# From PubChem BioAssay AID2283109 (EPA ToxCast)
# Values joined by “and” are separate entries in the source; they are usually repeats but may differ in a detail not shown here. Equal entries are not always repeated. Active and inactive are the calls of the source. How the source made its calls: active means hit-call score of the fitted dose curve at least 0.9, where 1 is the maximum; inactive means score below 0.9.
# Target: human CYP3A5, CYP3A5 (gene 1577) (UniProt P20815)
# Assay: NVS_ADME_hCYP3A5: NovaScreen (NVS) CYP450-related Enzyme Activity (ADME) Assay for human CYP3A5
# Description: NVS_ADME_hCYP3A5 is a biochemical, single-readout assay that uses extracted gene-proteins in a cell-free assay. Measurements were taken 0.5 hour after chemical dosing in a 96-well plate.NVS_ADME_hCYP3A5 is one of one assay component(s) measured or calculated from the NVS_ADME_hCYP3A5 assay. It is designed to make measurements of enzyme activity, a form of enzyme reporter, as detected with fluorescence intensity signals by Fluorescence technology.Data from the assay component NVS_ADME_hCYP3A5 was analyzed into 1 assay endpoint. This assay endpoint, NVS_ADME_hCYP3A5, was analyzed in the positive analysis fitting direction relative to Acetonitrile as the negative control and baseline of activity. Using a type of enzyme reporter, loss-of-signal activity can be used to understand changes in the enzymatic activity as they relate to the gene CYP3A5. Furthermore, this assay endpoint can be referred to as a primary readout, because this assay has produced […] where this one serves a enzymatic activity function. To generalize the intended target to other relatable targets, this assay endpoint is annotated to the cyp intended target family, where the subfamily is xenobiotic metabolism. […]
# Sequence of human CYP3A5, CYP3A5 (gene 1577) (P20815 whole entry, looked up): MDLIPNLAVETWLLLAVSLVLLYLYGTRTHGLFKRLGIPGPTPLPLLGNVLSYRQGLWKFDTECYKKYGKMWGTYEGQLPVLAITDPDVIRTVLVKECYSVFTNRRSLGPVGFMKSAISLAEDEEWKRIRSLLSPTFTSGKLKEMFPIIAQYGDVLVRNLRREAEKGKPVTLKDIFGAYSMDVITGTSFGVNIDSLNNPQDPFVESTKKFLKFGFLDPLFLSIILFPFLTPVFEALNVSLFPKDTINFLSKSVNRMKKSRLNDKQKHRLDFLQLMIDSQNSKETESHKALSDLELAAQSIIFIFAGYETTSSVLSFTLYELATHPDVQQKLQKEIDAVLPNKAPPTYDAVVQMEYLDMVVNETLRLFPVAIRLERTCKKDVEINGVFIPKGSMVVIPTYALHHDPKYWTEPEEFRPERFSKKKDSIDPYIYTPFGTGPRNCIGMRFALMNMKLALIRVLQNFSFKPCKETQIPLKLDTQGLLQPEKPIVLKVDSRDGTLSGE
structure (smiles),measurement,value
C#C[C@]1(O)CC[C@H]2[C@@H]3CCc4cc(O)ccc4[C@H]3CC[C@@]21C,AC50,1.84 µM (active) and 3.89 µM (active) and 1.71 µM (active)
